The target of the test is Bifunctional epoxide hydrolase 2 (Homo sapiens) (UniProt P34913). The test is described as follows: sEH inhibitor concentration-response potency, dose response, biochemical, human sEH, fluorescence, Infinite200 (AID 1026). Conditions: recombinant human sEH, fluorogenic substrate, at 0.2 µM, hits give high values.

SMILES strings stand for the structures. A number with no mark means an inactive call. How the calls were made is not given here.

Bifunctional epoxide hydrolase 2 (Homo sapiens), sequence (P34913 whole entry, looked up): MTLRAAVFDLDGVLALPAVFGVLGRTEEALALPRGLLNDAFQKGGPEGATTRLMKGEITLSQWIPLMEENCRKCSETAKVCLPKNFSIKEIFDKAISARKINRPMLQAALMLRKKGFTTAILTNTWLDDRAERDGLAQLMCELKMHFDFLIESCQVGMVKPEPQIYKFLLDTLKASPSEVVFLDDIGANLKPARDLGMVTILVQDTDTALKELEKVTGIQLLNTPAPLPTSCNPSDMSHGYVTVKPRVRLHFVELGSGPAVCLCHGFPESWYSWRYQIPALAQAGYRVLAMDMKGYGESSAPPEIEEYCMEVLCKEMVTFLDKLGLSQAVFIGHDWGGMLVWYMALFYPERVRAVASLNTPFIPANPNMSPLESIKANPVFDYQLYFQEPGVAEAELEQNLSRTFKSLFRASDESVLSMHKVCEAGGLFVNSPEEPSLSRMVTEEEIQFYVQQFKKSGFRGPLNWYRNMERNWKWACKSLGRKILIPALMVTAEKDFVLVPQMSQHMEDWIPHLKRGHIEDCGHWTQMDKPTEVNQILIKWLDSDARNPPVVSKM

In the case of `Cc1cc2nc(-c3ccc(SCC(=O)N4CCc5ccccc54)nc3)[nH]c2cc1C`, the inhibition – broadly, the drop in the measured response relative to a control, in per cent – is 56.7%. Regarding `C/C(=N\NC(=O)Cc1cccn1C)c1cccc2ccccc12`, the inhibition was 40.4%. As for `CC1CC(C)CN(C(=O)c2ccc3c(=O)n(Cc4ccc5c(c4)OCO5)c(=S)[nH]c3c2)C1` (stereo not given), the inhibition is 54.3%. For `CCCCC(CC)CNC(=O)C1CCCN(S(=O)(=O)c2cnc[nH]2)C1` (stereo not given), the inhibition is 49.9%.

Regarding `O=C1CSc2ccc(C(=O)NCCC3=CCCCC3)cc2N1`, the inhibition is 51.9%. For the compound `CC1CCCC(NC(=O)Nc2cccs2)C1C` (stereo not given), the inhibition is 49.2%. Regarding `O=C(CCCCCn1c(=S)[nH]c2ccccc2c1=O)NCc1ccc2c(c1)OCO2`, the inhibition is 59.3%. The same measure for `Cc1cc(N2CCCC(C(=O)Nc3ccc4c(c3)CCC4)C2)n2ncnc2n1` (stereo not given): 50.2%; for `CCOc1ccc(NC(=O)c2ccc(F)c(S(=O)(=O)N3CCN(c4ccccn4)CC3)c2)cc1`: 64.3%; for `Cc1ccc2c(c1)nnn2C1CCN(C(=O)NC23CC4CC(CC(C4)C2)C3)CC1`: 60.5%. The same measure for `CCC(C)[C@H](NC(=O)NCc1ccccc1Cl)C(=O)OC` (stereo not given in full): 48.1%; for `O=C(Nc1ccc(Cl)c(C(F)(F)F)c1)C1CCCN(S(=O)(=O)c2cnc[nH]2)C1` (stereo not given): 72.5%. For the compound `O=C(N[C@@H](Cc1ccccc1)C(=O)NC1CCCCCC1)c1ccco1`, the inhibition is 36.3%. With `CC(NC(=O)NC12CC3CC(CC(C3)C1)C2)C1CCCO1` (stereo not given), the inhibition was 71.5%. In the case of `O=C(COc1c(F)c(F)c(C(F)(F)F)c(F)c1F)Nc1ccc(N2CCOCC2)c(Cl)c1`, the inhibition is 49.2%. Regarding `Cc1c(Cl)c([N+](=O)[O-])nn1Cc1ccc(C(=O)N/N=C\c2cccc(Br)c2)o1`, the inhibition is 66.8%. As to `CC(=O)NC1CC2CCCC(C1)N2C(=O)Nc1ccc(Cl)c(C(F)(F)F)c1` (stereo not given), the inhibition is 41.4%. Regarding `Cc1nn(Cc2ccccc2Cl)c(C)c1NC(=O)NC12CC3CC(CC(C3)C1)C2`, the inhibition is 66%. The same measure for `Cc1ccc(Cn2ccc(=O)c(Cc3c(Cl)cccc3Cl)c2C)cc1`: 63.6%; for `CCOc1ccc(NC(=O)NCC2CCN(c3ccc(OC)cc3)C2)cc1` (stereo not given): 26.9%. The same measure for `Cc1oc(-c2ccccc2F)nc1CN1CCC(C(=O)NC2CCCCCCC2)CC1`: 63.1%; for `CCN(CCNC(=O)C1CCN(Cc2nc(-c3cccc(Cl)c3)oc2C)CC1)c1ccccc1`: 45.4%.

Turning to `CC(C)c1ccc(NC(=O)NC2CCN(CC(=O)Nc3cccc4ccccc34)CC2)cc1`, the inhibition was 62.2%. With `CCOc1ccc(NC(=O)N2CCC(c3ccc(C)cc3)C2)cc1` (stereo not given), the inhibition is 50.5%. For `Cc1nc2cc(NC(=O)NCCC3=CCCCC3)ccc2o1`, the inhibition was 45%.

The record behind these values is PubChem BioAssay AID1026 (Columbia University Molecular Screening Center, 2008).
